The nature of assay [1]: resazurin metabolic signal in HepG2 cells – cell-based, resazurin fluorescence, 24 h, PK04 Diversity Set, profiling panel (AID 1172). Also: test concentration not given here. The settings on record: HepG2 viability, higher = more signal. (In general: Alamar Blue is a resazurin reagent that responds to reducing activity.)
Assay [2] can be described thus: budding yeast growth changes without added modifier – OD600, strain BY4716, 24 h, basal condition, primary screen (AID 1173). The settings on record: S. cerevisiae BY4716 growth, OD600, 24 h; higher = more signal, called active from +8 up or from −8 down.
A short description of assay [3]: viability profiling in MM1S myeloma cells – cell-based, resazurin fluorescence, basal, 24 h, PK04 Diversity Set, profiling panel (AID 1174).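 Also: MM1S multiple myeloma cell line; test concentration not given here.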 Particulars: higher = more signal, called active from +8 up or from −8 down.
For assay [4], the target named is Dihydroorotate dehydrogenase (quinone), mitochondrial (Plasmodium falciparum (isolate 3D7)) (UniProt Q08210). Description: inhibition of P. falciparum DHODH – biochemical, C-terminal His tag, absorbance 600 nm, primary screen (AID 1175).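 Also: recombinant parasite enzyme with a five histidine tag at its C terminus; test concentration not given here.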 The settings on record: PfDHODH enzyme, DCIP absorbance 600 nm; higher = more signal, called active from +8 up or from −8 down.
Assay [5] in a line: inhibition of PAO1 biofilm formation – strain PAO1, LB-PBS medium, absorbance 600 nm, primary screen (AID 1176). Also: test concentration not given here. Particulars: P. aeruginosa PAO1 growth/biofilm, A600, 12 h; higher = more signal.
A short description of assay [6]: growth modulation of vineyard yeast isolate – strain RM11-1a, OD600, basal, 24 h, primary screen (AID 1177).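 Also: cultures grown under basal conditions with no added stressor; test concentration not given here.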 Particulars: S. cerevisiae RM11-1a growth, OD600, 24 h; higher = more signal, called active from +8 up or from −8 down.
A short description of assay [7]: growth of efflux-deficient E. coli DRC39 – strain DRC39, OD650, 24 h, E. coli filamentation inducers, primary screen (AID 1178).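 Also: growth measured as culture turbidity by optical density at 650 nm; test concentration not given here.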 The settings on record: E. coli DRC39 acrAB, higher = more signal, called active from +8 up or from −8 down.
A short description of assay [8]: growth of efflux-deficient E. coli DRC39 – strain DRC39, OD650, 48 h, E. coli filamentation inducers, primary screen (AID 1179).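 Also: screen aims at cell division blockers that make cells filament.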 The settings on record: E. coli DRC39 delta-acrAB growth, higher = more signal, called active from +8 up or from −8 down.
Assay [9] in a line: viability profiling in RPMI8226 myeloma cells – cell-based, resazurin fluorescence, basal, 24 h, PK04 Diversity Set, profiling panel (AID 1180).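 Also: RPMI8826 multiple myeloma cell line at 5000 cells per well; test concentration not given here.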 The settings on record: higher = more signal.
For assay [10], the target named is E3 ubiquitin-protein ligase XIAP (Homo sapiens) (UniProt P98170). Description: small molecules binding XIAP protein – biophysical, small-molecule microarray, fluorescence 635 nm, primary screen (AID 1181).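 Also: score merges 667 nm emission and signal to noise over triplicate slides.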 Particulars: higher = more signal.

SMILES strings stand for the structures. The source made the active and inactive calls. Unless noted, no rule for the calls is given here.

Sequence of E3 ubiquitin-protein ligase XIAP (Homo sapiens) (P98170 whole entry, looked up): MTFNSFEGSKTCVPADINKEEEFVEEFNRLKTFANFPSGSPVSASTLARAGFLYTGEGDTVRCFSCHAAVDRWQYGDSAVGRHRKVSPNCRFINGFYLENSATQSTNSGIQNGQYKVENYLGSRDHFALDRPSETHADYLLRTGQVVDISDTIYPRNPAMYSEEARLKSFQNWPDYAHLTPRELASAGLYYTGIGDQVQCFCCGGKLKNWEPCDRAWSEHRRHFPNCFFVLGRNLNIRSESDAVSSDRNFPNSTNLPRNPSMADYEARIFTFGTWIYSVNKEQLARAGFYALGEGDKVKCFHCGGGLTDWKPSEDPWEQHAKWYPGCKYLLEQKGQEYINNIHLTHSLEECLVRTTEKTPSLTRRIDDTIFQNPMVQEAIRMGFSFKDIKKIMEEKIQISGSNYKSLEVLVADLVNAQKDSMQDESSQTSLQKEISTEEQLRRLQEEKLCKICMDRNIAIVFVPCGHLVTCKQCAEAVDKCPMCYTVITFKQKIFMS
Sequence of Dihydroorotate dehydrogenase (quinone), mitochondrial (Plasmodium falciparum (isolate 3D7)) (Q08210 whole entry, looked up): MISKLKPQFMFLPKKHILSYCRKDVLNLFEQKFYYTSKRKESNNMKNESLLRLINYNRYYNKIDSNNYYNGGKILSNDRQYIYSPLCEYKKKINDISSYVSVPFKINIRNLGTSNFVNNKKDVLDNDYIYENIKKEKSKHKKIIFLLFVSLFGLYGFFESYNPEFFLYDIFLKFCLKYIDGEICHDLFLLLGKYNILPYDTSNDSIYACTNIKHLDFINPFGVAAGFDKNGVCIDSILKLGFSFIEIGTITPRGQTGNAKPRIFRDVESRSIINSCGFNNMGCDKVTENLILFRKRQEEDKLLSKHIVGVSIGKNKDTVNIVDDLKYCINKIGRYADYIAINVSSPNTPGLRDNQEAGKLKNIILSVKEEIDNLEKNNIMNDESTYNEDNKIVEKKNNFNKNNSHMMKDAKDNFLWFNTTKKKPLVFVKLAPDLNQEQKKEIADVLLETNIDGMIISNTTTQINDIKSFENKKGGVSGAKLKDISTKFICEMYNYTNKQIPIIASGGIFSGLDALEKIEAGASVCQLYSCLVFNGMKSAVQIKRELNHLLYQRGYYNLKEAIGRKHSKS

Take `COC(=O)[C@H](C)NC(=O)CCC1CC(OC(=O)NCCc2ccc(F)cc2)CC2(CCCC(COC(=O)NCc3cccc(C(F)(F)F)c3)O2)O1` (stereo not given in full): the z-score in assay [1] was -0.0701; in assay [2] it was 1.05 (inactive); in [3], 0.045 (inactive); in [5] it was 0.59 (inactive); in assay [6], 0.744 (inactive); in [7], 0.696 (inactive). For the same compound, the values for the z-score in [8] and in assay [9] were 0.602 (inactive) and 0.436, respectively. For the same compound, the composite z-score in [4] was -0.302 (inactive); in assay [10], 0.103.

In the case of `CC(C)=CCCC(C)=CCON=C1C[C@@H](O)[C@@H](O)[C@@H]2[C@@H]3C(=O)N(Cc4ccccc4)C(=O)[C@@H]3CC[C@H]12`, the z-score is 1.17 in assay [1]; -2.99 (inactive) in assay [2]; 1.14 (inactive) in [3]; 0.507 (inactive) in assay [5]; -1.28 (inactive) in [6]; -0.366 (inactive) in assay [7]. For the same compound, the figures for the z-score in assay [8] and in assay [9] were 0.167 (inactive) and 0.369, respectively. The composite z-score in assay [4] was -0.88 (inactive); in assay [10], -0.177.

For the compound `C=CC[C@@H]1C=C[C@H](ON=C(C)CCC(=O)OC[C@H]2O[C@H](c3ccccc3)C=C[C@@H]2Oc2ccc(OC)cc2)[C@@H](CO)O1`, the z-score is 0.0276 in [1]; 0.31 (inactive) in assay [2]; -0.517 (inactive) in [3]; 0.347 (inactive) in assay [5]; -0.0293 (inactive) in assay [6]; 0.741 (inactive) in [7]. Moreover, the z-score in assay [8] is 1.15 (inactive); in assay [9] it was -0.212. Further, the composite z-score in assay [4] is -0.582 (inactive); in assay [10], -0.0272.

As for `CCCCC#C[C@@H]1C=C[C@H](Oc2cc(OC)c(OC)c(OC)c2)[C@@H](COC(=O)OCC)O1`, the z-score was -0.826 in [1]; -0.535 (inactive) in [2]; -1.03 (inactive) in [3]; 0.806 (inactive) in assay [5]; 0.628 (inactive) in [6]; 1.02 (inactive) in assay [7]. Also, the values for the z-score in assay [8] and in assay [9] were 0.751 (inactive) and -0.65, respectively. In addition, the composite z-score is -1.48 (inactive) in assay [4] and -0.113 in assay [10].

Take `O=C1[C@H]2[C@H]3[C@H](O)[C@H](O)CC(=NOCc4ccccc4)[C@H]3CC[C@H]2C(=O)N1Cc1ccc2c(c1)OCO2`: the z-score is 0.616 in assay [1]; -0.0033 (inactive) in [2]; 0.13 (inactive) in [3]; -0.695 (inactive) in assay [5]; 0.0065 (inactive) in assay [6]; 0.698 (inactive) in [7]. The figures for the z-score in assay [8] and in [9] were -1.38 (inactive) and 0.129, respectively. Also, the composite z-score in assay [4] is -0.51 (inactive); in assay [10], -0.0663.

Regarding `COc1cccc([C@@H]2Oc3ccc(OC)cc3C(=O)[C@H]2O)c1`, the z-score was 0.115 in assay [1]; -8.27 (active) in assay [2]; 0.0409 (inactive) in assay [3]; -0.364 (inactive) in assay [5]; -0.55 (inactive) in assay [6]; -1.47 (inactive) in [7]. Besides, the z-score is -2.37 (inactive) in assay [8] and 0.329 in assay [9]. Besides, the composite z-score is -2.73 (inactive) in assay [4] and -0.0773 in assay [10].

`COc1ccc(C#C[C@@H]2C=C[C@H](OC(C)=O)[C@@H](COC(C)=O)O2)cc1`: the z-score was 0.0002 in assay [1]; -1.59 (inactive) in assay [2]; -2.77 (inactive) in assay [3]; 0.0372 (inactive) in assay [5]; -0.939 (inactive) in assay [6]; 0.746 (inactive) in assay [7]. Besides, the z-score in [8] is 0.348 (inactive); in assay [9], -1.49. Moreover, the values for the composite z-score in assay [4] and in assay [10] were -0.531 (inactive) and -0.0801, respectively.

With `CCN1C(=O)[C@H]2[C@H]3[C@H](O)[C@H](O)CC(=NO[C@@H](C)c4cn([C@H](CO)Cc5ccccc5)nn4)[C@@H]3CC[C@H]2C1=O`, the z-score in assay [1] is -0.817; in [2] it was 0.833 (inactive); in [3] it was -0.866 (inactive); in assay [5], 0.135 (inactive); in [6] it was 0.47 (inactive); in assay [7] it was 0.121 (inactive). Besides, the values for the z-score in assay [8] and in assay [9] were -0.336 (inactive) and -0.504, respectively. Further, the composite z-score in assay [4] is -0.642 (inactive); in assay [10] it was 0.0451.

Consider `CCC1=NOC(CCC2CC(OC(=O)NCc3cccc4c3OCO4)CC3(CCCC(COC(=O)NCCc4ccccc4OC)O3)O2)C1` (stereo not given), for which the z-score in [1] is -0.211; in assay [2], -0.101 (inactive); in assay [3] it was 0.0125 (inactive); in assay [5], 1.43 (inactive); in [6], -0.509 (inactive); in [7], 1.13 (inactive). In addition, the z-score in [8] was 0.918 (inactive); in assay [9], 0.718. Also, the composite z-score in assay [4] was -0.104 (inactive); in [10] it was -0.294.

In the case of `COC(=O)CC=C[C@@H](C)[C@@H](C=NO[C@@H]1O[C@H](COC(C)=O)[C@@H](OC(C)=O)[C@H](OC(C)=O)[C@H]1OC(C)=O)OC`, the z-score in assay [1] is 0.992; in assay [2], -0.298 (inactive); in [3] it was -0.205 (inactive); in [5], 0.0738 (inactive); in [6], -0.0389 (inactive); in [7], -1.03 (inactive). Further, the z-score in assay [8] is -0.932 (inactive); in [9], 0.672. The composite z-score in [4] is 0.159 (inactive); in assay [10] it was 0.127.

`Cc1ccc(S(=O)(=O)N[C@H]2COC(=O)CC=C[C@@H](C)COC(=O)CC=C[C@@H]2C)cc1`: the z-score in assay [1] was -0.118; in assay [2], -0.603 (inactive); in assay [3], 0.186 (inactive); in assay [5], -0.319 (inactive); in assay [6], 0.313 (inactive); in assay [7], 0.0613 (inactive). Besides, the z-score is -0.0105 (inactive) in [8] and 0.108 in assay [9]. Further, the composite z-score in assay [4] was -0.765 (inactive); in [10] it was -0.239.

Regarding `CC(CCN1CCCCc2nc(C)c(C)cc21)=NOC[C@@H](C)[C@H](OCc1ccccc1)C(C)C`, the z-score is -0.345 in assay [1]; -2.36 (inactive) in assay [2]; -0.13 (inactive) in assay [3]; 0.147 (inactive) in assay [5]; -2.61 (inactive) in [6]; -1.22 (inactive) in [7]. Also, the z-score in assay [8] was 0.0039 (inactive); in assay [9], 0.0342. Moreover, the values for the composite z-score in assay [4] and in assay [10] were -1.46 (inactive) and 0.0153, respectively.

The record behind these values is PubChem BioAssay.
